Measured values reported in PubChem BioAssay (NCATS).
Results filed as inconclusive are left out. Active and inactive are the calls of the source. Calls follow the shape of the dose curve; as a rule, active = well fitted curve in the direction sought with a large enough effect; inconclusive = small, poorly fitted or top-dose-only effect, or another doubt; inactive = no such curve, though single readings can be large; an effect the other way counts as inactive or inconclusive.

Key:
[1] = system: WaGa; assay: qHTS assay to identify novel small-molecules to repurpose for Merkel cell carcinoma treatment (AID 1296009); conditions: MCC and control cell lines, CellTiter-Glo viability, 72 h; series mostly up to 46 µM; also: nearly all actives have a fitted effect of over 60% in size
Outline: (§1)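 Viability readout: ATP luminescence (CellTiter-Glo) after 72 hr drug exposure at 37 degree celsius. Dose-response format was 8 points for NPC and 11 points for MIPE; data normalized to in-plate controls.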

[2] = system: C33A; assay: Primary qHTS to identify gynecologic anti-cancer compounds using libraries of approved drugs and bioactive compounds (AID 1345084); conditions: Gynecologic cancer cell panel viability, ATPlite luminescence, 48 h; series mostly up to 57.5 µM; also: nearly all actives have a fitted effect of over 55% in size
Outline: (§2)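 Cells, 1,000 per well, plated 16 h, then exposed 48 h at 37 C to compounds. Viability by ATPlite luminescence after 15 min at room temperature.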

[3] = system: CAOV3; assay: as above; conditions: Gynecologic cancer cell panel viability, ATPlite luminescence, 48 h; series mostly up to 57.5 µM
Outline: as §2

[4] = system: CASKI; assay: as above; conditions: Gynecologic cancer cell panel viability, ATPlite luminescence, 48 h; series mostly up to 57.5 µM
Outline: as §2

[5] = system: HeLa; assay: as above; conditions: Gynecologic cancer cell panel viability, ATPlite luminescence, 48 h; series mostly up to 57.5 µM
Outline: as §2

[6] = system: Hek293T; assay: as above; conditions: Gynecologic cancer cell panel viability, ATPlite luminescence, 48 h, control line for the selectivity index; series mostly up to 57.5 µM
Outline: as §2

[7] = system: UISO; assay: qHTS assay to identify novel small-molecules to repurpose for Merkel cell carcinoma treatment (AID 1296009); conditions: MCC and control cell lines, CellTiter-Glo viability, 72 h; series mostly up to 46 µM; also: nearly all actives have a fitted effect of over 60% in size
Outline: as §1

[8] = system: Es-2; assay: Primary qHTS to identify gynecologic anti-cancer compounds using libraries of approved drugs and bioactive compounds (AID 1345084); conditions: Gynecologic cancer cell panel viability, ATPlite luminescence, 48 h; series mostly up to 57.5 µM; also: nearly all actives have a fitted effect of over 55% in size
Outline: as §2
% is scaled to controls: 0 for no effect and ±100 for the full control effect; potency is read from the fitted curve at half-maximal effect.

NC(=O)c1cccc2cn(-c3ccc([C@@H]4CCCNC4)cc3)nc12
inactive: Potency [2] | Potency [3] | Potency [4] | Potency [5] | Potency [6]
active: Potency [1] 10.5 µM

Nc1ncnc2c1c(-c1cccc(OCc3ccccc3)c1)cn2C1CC(CN2CCCC2)C1 (stereo unspecified)
active: Potency [7] 10.5 µM
inactive: Potency [2] | Potency [8]

Cc1ccc(C(=O)Nc2ccc(CN3CCN(C)CC3)c(C(F)(F)F)c2)cc1C#Cc1cnc2cccnn12
active: Potency [2] 25.1 µM | Potency [4] 14.1 µM | Potency [8] 8.91 µM | Potency [5] 11.2 µM

Cc1cn(-c2cc(NC(=O)c3ccc(C)c(Nc4nccc(-c5cccnc5)n4)c3)cc(C(F)(F)F)c2)cn1
inactive: Potency [2] | Potency [4] | Potency [8] | Potency [5] | Potency [6]

COc1c(OCCCN2CCOCC2)ccc2c3n(c(=NC(=O)c4cnc(N)nc4)nc12)CCN3
active: Potency [2] 0.316 µM | Potency [4] 0.112 µM | Potency [5] 1 µM
inactive: activity change, negative = cytotoxicity [3] -27.2% [at 11.6 µM]

COC(=O)c1ccc2c(C(=Nc3ccc(N(C)C(=O)CN4CCN(C)CC4)cc3)c3ccccc3)c(O)[nH]c2c1
inactive: Potency [2] | Potency [4] | Potency [8] | Potency [6]

Cc1cc(Nc2nc(N[C@@H](C)c3ccc(F)cc3)c(C#N)cc2F)n[nH]1
active: Potency [8] 14.1 µM | Potency [5] 5.62 µM
inactive: Potency [2]

Nc1cccc(-c2cc3c(Oc4cccc(O)c4)ncnc3[nH]2)c1
inactive: Potency [7] | Potency [2] | Potency [8]

O=C(Nc1cc(C(F)(F)F)cc(C(F)(F)F)c1)c1cc(Cl)ccc1O
active: Potency [7] 2.35 µM | Potency [2] 3.16 µM | Potency [4] 3.55 µM | Potency [8] 5.01 µM | Potency [5] 2.24 µM | Potency [6] 2.51 µM

Nc1ncnc2c1c(-c1cnc3[nH]ccc3c1)nn2C1CCCC1
active: Potency [7] 4.69 µM | Potency [4] 11.2 µM | Potency [8] 10 µM | Potency [5] 10 µM | Potency [6] 7.94 µM

Cn1cc(-c2ccncc2)c(-c2ccc(OCc3ccc4ccccc4n3)cc2)n1
inactive: Potency [3] | Potency [4] | Potency [8] | Potency [5] | Potency [6]

N#CCNC(=O)c1ccc(-c2ccnc(Nc3ccc(N4CCOCC4)cc3)n2)cc1
inactive: Potency [2] | Potency [4] | Potency [5]
active: Potency [7] 14.8 µM

COC(=O)Nc1ccc(-c2nc(N3CCOCC3)c3cnn(C4CCN(Cc5cccnc5)CC4)c3n2)cc1
active: Potency [7] 1.87 µM | Potency [3] 8.91 µM | Potency [8] 4.47 µM | Potency [5] 25.1 µM | Potency [6] 2.24 µM

Cc1cc(Nc2cc(CN3CCOCC3)c3nc(C)c(Cc4ccc(Cl)cc4F)n3n2)n[nH]1
active: Potency [7] 23.5 µM | Potency [5] 14.1 µM
inactive: Potency [2] | Potency [4] | Potency [6]

C=CCn1c(=O)c2cnc(Nc3ccc(N4CCN(C)CC4)cc3)nc2n1-c1cccc(C(C)(C)O)n1
active: Potency [7] 3.72 µM | Potency [2] 1.41 µM | Potency [4] 3.16 µM | Potency [8] 1.26 µM | Potency [5] 0.708 µM | Potency [6] 0.631 µM

C=CC(=O)Nc1cc2c(Nc3ccc(F)c(Cl)c3)ncnc2cc1OCCCN1CCOCC1
active: Potency [3] 10 µM | Potency [4] 8.91 µM
inactive: Potency [8] | Potency [5] | Potency [6]

CC(=O)Nc1nc(C)c(-c2ccc(Cl)c(S(=O)(=O)NCCO)c2)s1
active: Potency [1] 5.9 µM | Potency [3] 14.1 µM | Potency [4] 12.6 µM
